# Results from the supplement of paper PMC9254222.
# Over roughly 1,100 compounds, “Renilla luciferase signal (cell health) relative to plate median” has its median near 0.97; the highest 2% begin near 1.6. For the sample, the highest values were picked, then their nearest neighbours and some compounds at random.
# Tested on: HEK293T (UBE3A T485A transfected, BAR Wnt reporter)
# Assay: Renilla luciferase signal (cell health) relative to plate median (fold (linear ratio)); higher = higher Renilla signal
# Conditions: 24 h
# How it was run: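 Chemicals at 0.01–100 uM were left on transfected HEK293T cells for 24 h, after a four-hour wait following transfection. The cells held a BAR firefly luciferase Wnt reporter, TK-Renilla and an expression plasmid. Wnt activity, as the firefly/Renilla ratio from a Dual-Glo luciferase readout, and cell health, as raw Renilla, were median-centred within each plate. Results average four biological replicates.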
Compound,Renilla luciferase signal (concentration: 0.1 uM),Renilla luciferase signal (concentration: 1 uM),Renilla luciferase signal (concentration: 10 uM),Renilla luciferase signal (concentration: 100 uM),Renilla luciferase signal (concentration: 0.01 uM)
CCCCCOC(=O)c1ccccc1C(=O)OCCCCC [Dipentyl phthalate],0.95,0.861,0.91,1.18,–
CNC(=S)[S-].O.O.O.[Na+] [Metam-sodium hydrate],1.02,1.07,1.06,1.67,1.32
CCC(CC)Nc1c([N+](=O)[O-])cc(C)c(C)c1[N+](=O)[O-] [Pendimethalin],0.996,0.843,1.02,0.801,0.981
CC(C)(C)C(O)C(Oc1ccc(Cl)cc1)n1cncn1 (stereo unspecified) [Triadimenol],0.885,0.844,0.906,0.699,1.01
O=C(Nc1ccccc1)Nc1cnns1 [Thidiazuron],1.07,1,0.921,0.135,1.1
O=[As][O-].[Na+] [Sodium arsenite],0.622,0.288,0.0446,0.0136,0.746
CC1(C)C(C=C(Cl)Cl)C1C(=O)OC(C#N)c1ccc(F)c(Oc2ccccc2)c1 (stereo unspecified) [Cyfluthrin],1.31,1.27,0.975,1.1,1.01
CCCCNC(=O)OCC#CI [3-Iodo-2-propynyl-N-butylcarbamate],0.986,0.947,0.822,0.0151,0.922
[OH][Sn]([c]1ccccc1)([c]1ccccc1)[c]1ccccc1 [Triphenyltin hydroxide],0.622,0.135,0.0103,0.0121,0.857
COC(=O)C(C)Oc1ccc(Oc2ccc(Cl)cc2Cl)cc1 (stereo unspecified) [Diclofop-methyl],0.869,0.732,0.936,2.15,1.01
CCC(C)Nc1c([N+](=O)[O-])cc(C(C)(C)C)cc1[N+](=O)[O-] (stereo unspecified) [Butralin],1.06,0.989,1.04,1.94,0.921
O=C(O)C1(c2ccc3c(c2)OC[C@H](Cc2ccc(-c4ccccc4)cc2)[C@H]3O)CCCC1,0.875,0.823,0.781,0.0901,–
ClC1=C(Cl)C2(Cl)C3C4CC(C5OC45)C3C1(Cl)C2(Cl)Cl (stereo unspecified) [Dieldrin],1.01,0.977,1.07,0.829,–
C1=Cc2cccc3cccc1c23 [Acenaphthylene],0.739,0.666,0.684,0.683,–
CC(C)C1(C)N=C(c2ncccc2C(=O)O)NC1=O (stereo unspecified) [Imazapyr],0.714,0.895,0.959,1.42,0.822
ClC1=C(Cl)C2(Cl)C3C4CC(C5OC45)C3C1(Cl)C2(Cl)Cl (stereo unspecified) [Endrin],0.878,0.941,0.842,0.349,–
CS(=O)(=O)c1cc(C(F)(F)F)ccc1C(=O)c1cnoc1C1CC1 [Isoxaflutole],0.74,0.954,0.778,2.79,0.938
"O=[N+]([O-])c1ccc(O)c([N+](=O)[O-])c1 [2,4-Dinitrophenol]",1.15,1.11,0.966,0.305,–
CCC(C)(NC(=O)c1cc(Cl)c(C)c(Cl)c1)C(=O)CCl (stereo unspecified) [Zoxamide],1.05,0.961,0.117,0.0244,1.25
CC(C)C1(C)N=C(c2nc3ccccc3cc2C(=O)O)NC1=O (stereo unspecified) [Imazaquin],1.09,1.07,1.06,1.38,1.09
CNC(=O)N(C)c1nnc(C(C)(C)C)s1 [Tebuthiuron],0.795,1.02,0.738,1.26,1.19
CCCCOC(=O)c1ccccc1C(=O)OCCCC [Dibutyl phthalate],1.04,1.02,1.03,0.11,1.02
CC(Oc1cccc(Cl)c1)C(=O)O (stereo unspecified) [Cloprop],0.701,0.814,1.01,2.51,0.924
Cc1ccc(N)cc1 [4-Methylaniline],0.71,0.873,0.684,0.856,–
O=[N+]([O-])c1ccccc1 [Nitrobenzene],0.931,0.977,0.817,0.932,–
COC(=O)NS(=O)(=O)c1ccc(N)cc1 [Asulam],1.11,0.923,0.97,2,1.08
Oc1ccc2ccc3cccc4ccc1c2c34 [1-Hydroxypyrene],1.01,1.06,1.09,0.811,–
